Experiment [1] is described as follows: optical density shifts of acrAB sulA E. coli – strain DRC41, OD650, 48 h, E. coli filamentation inducer project, primary screen (AID 1152).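 Also: E. coli MC1000 strain DRC41 lacking acrAB efflux pump and sulA.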 The conditions noted are these: higher = more signal, called active from +8 up or from −8 down.
Experiment [2] is described as follows: probe aLefty1 binding on compound microarray – biochemical, small-molecule microarray, 635/667 nm fluorescence, primary screen (AID 1153).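 Also: score merges spot fluorescence with signal-to-noise ratio from the scanned slide images.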 The note with it: higher = more signal.
The nature of experiment [3]: plasmodial surface anion channel blockers, osmotic lysis – cell-based, P. falciparum Indochina, OD700, 1 h, primary screen (AID 1154). The conditions noted are these: P. falciparum Indochina infected RBC osmotic lysis, higher = more signal, called active from +8 up or from −8 down.
Experiment [4] can be described thus: plasmodial surface anion channel blockers, osmotic lysis – cell-based, P. falciparum Indochina, OD700, 2 h, primary screen (AID 1155).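 Also: lysis reports solute entry through the parasite surface anion channel PSAC.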 The conditions noted are these: P. falciparum Indochina infected erythrocytes, higher = more signal, called active from +8 up or from −8 down.
Experiment [5] can be described thus: changes in parasitized red cell lysis, either direction – P. falciparum Indochina, OD700, 3 h, PSAC antagonist project, primary screen (AID 1156). The note with it: P. falciparum-infected erythrocytes, osmotic lysis, higher = more signal, called active from +8 up or from −8 down.
A short description of experiment [6]: plasmodial surface anion channel blockers, osmotic lysis – cell-based, P. falciparum Indochina, OD700, 18 h, primary screen (AID 1157). The conditions noted are these: P. falciparum Indochina infected erythrocytes, osmotic lysis OD700, 18 h; higher = more signal, called active from +8 up or from −8 down.
A short description of experiment [7]: S6 kinase pathway phospho-S6 level changes – cell-based, A549, cytoblot, luminescence, serum-stimulated, primary screen (AID 1158).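 Also: serum-stimulated A549 lung adenocarcinoma cells; signal is phosphorylated S6 detected by cytoblot immunostaining with HRP secondary.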 The conditions noted are these: 5 h, higher = more signal.
The target in experiment [8] is NADPH oxidase 2 (Homo sapiens) (UniProt P04839). In words: compounds shifting NOX2 Amplex Red fluorescence – cell-based, HEK293-NOX2, PMA-stimulated, NOX inhibitor project, primary screen (AID 1159). Also: test concentration not given here. The conditions noted are these: 45 min, higher = more signal, called active from +8 up or from −8 down.
Sequence of NADPH oxidase 2 (Homo sapiens) (P04839 whole entry, looked up): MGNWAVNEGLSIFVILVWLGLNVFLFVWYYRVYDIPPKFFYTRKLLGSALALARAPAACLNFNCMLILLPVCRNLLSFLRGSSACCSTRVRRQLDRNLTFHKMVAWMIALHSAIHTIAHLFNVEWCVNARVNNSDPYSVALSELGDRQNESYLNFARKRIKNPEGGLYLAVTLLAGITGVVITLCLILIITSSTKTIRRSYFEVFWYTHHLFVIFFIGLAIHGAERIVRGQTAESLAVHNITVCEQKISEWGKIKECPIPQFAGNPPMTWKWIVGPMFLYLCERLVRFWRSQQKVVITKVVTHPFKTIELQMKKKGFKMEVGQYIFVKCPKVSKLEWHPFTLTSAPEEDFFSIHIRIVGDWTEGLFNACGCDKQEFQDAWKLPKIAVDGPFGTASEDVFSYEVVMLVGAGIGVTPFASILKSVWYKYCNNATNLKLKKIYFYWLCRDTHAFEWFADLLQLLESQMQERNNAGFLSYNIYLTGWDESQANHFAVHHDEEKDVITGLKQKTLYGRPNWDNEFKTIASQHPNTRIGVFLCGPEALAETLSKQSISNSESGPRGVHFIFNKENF
The target of experiment [9] is NADPH oxidase 4 (Homo sapiens) (UniProt Q9NPH5). In words: compounds shifting NOX4 Amplex Red fluorescence – cell-based, HEK293-NOX4, tetracycline-induced, NOX inhibitor project, primary screen (AID 1160). The conditions noted are these: HEK293-NOX4, Amplex Red H2O2 fluorescence, 45 min; higher = more signal, called active from +8 up or from −8 down.
Sequence of NADPH oxidase 4 (Homo sapiens) (Q9NPH5 whole entry, looked up): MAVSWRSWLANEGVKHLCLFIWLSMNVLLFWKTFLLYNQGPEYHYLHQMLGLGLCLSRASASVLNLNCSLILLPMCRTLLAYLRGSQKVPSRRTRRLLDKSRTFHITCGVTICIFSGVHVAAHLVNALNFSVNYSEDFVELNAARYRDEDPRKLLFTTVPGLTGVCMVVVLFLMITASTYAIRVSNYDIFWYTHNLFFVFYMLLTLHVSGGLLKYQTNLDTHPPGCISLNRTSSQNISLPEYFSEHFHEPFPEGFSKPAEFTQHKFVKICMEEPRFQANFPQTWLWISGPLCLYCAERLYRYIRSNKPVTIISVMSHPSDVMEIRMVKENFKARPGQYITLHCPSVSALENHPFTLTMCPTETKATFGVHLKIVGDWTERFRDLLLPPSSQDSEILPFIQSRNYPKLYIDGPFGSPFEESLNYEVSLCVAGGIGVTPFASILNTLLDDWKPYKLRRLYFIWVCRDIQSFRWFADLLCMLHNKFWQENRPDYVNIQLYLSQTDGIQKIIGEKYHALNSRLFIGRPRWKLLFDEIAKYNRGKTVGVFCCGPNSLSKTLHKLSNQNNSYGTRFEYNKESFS
Experiment [10] addresses NADPH oxidase 5 (Homo sapiens) (UniProt Q96PH1). In words: compounds shifting NOX5 Amplex Red fluorescence – cell-based, HEK293-NOX5, NOX inhibitor project, primary screen (AID 1161). The conditions noted are these: HEK293-NOX5, ionomycin, 45 min, higher = more signal.
A short description of experiment [11]: compound effects on lung adenocarcinoma cell viability – A549, calcein-AM fluorescence, 48 h, basal, profiling panel (AID 1162). Also: test concentration not given here. The note with it: higher = more signal.
Experiment [12] is described as follows: compound effects on differentiated 3T3-L1 adipocyte viability – cell-based, 3T3-L1 adipocytes, calcein-AM fluorescence, 48 h, basal, profiling panel (AID 1163). Also: test concentration not given here. The conditions noted are these: 3T3-L1 adipocytes viability, higher = more signal.
A short description of experiment [13]: compound effects on hepatocellular carcinoma cell viability – HepG2, calcein-AM fluorescence, 48 h, basal, profiling panel (AID 1164). Also: test concentration not given here. The conditions noted are these: higher = more signal.
Experiment [14] can be described thus: compound effects on multiple myeloma cell viability – MM1S, calcein-AM fluorescence, 48 h, basal, profiling panel (AID 1165). Also: test concentration not given here. The conditions noted are these: higher = more signal.
The nature of experiment [15]: calcein-AM signal in unstimulated myeloma cells – cell-based, calcein-AM fluorescence, 48 h, PK04 Diversity Set, profiling panel (AID 1166).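 Also: cells grown under basal conditions without added stimulus; test concentration not given here.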 The note with it: RPMI8226 myeloma viability, higher = more signal.
The nature of experiment [16]: JC-1 mitochondrial signal, unstimulated HepG2 cells – cell-based, JC-1 fluorescence, 24 h, 100 nL compound, profiling panel (AID 1167). Also: test concentration not given here. The conditions noted are these: HepG2 mitochondrial potential, higher = more signal.
Experiment [17] is described as follows: JC-1 mitochondrial signal, unstimulated adipocytes – cell-based, JC-1 fluorescence, 3T3-L1 adipocytes, 24 h, 100 nL compound, profiling panel (AID 1168). Also: test concentration not given here. The note with it: JC-1 mitochondrial fluorescence, higher = more signal, called active from +8 up or from −8 down.
The nature of experiment [18]: JC-1 mitochondrial signal, unstimulated myeloma cells – cell-based, JC-1 fluorescence, RPMI8226, 24 h, 100 nL compound, profiling panel (AID 1169). Also: test concentration not given here. The note with it: JC-1 mitochondrial potential fluorescence, higher = more signal.
Experiment [19] can be described thus: JC-1 mitochondrial signal, unstimulated MM1S myeloma – cell-based, JC-1 fluorescence, 24 h, 100 nL compound, profiling panel (AID 1170). Also: test concentration not given here. The conditions noted are these: MM1S mitochondrial potential, higher = more signal.
Experiment [20] in a line: resazurin metabolic signal in A549 cells – cell-based, resazurin fluorescence, 24 h, PK04 Diversity Set, profiling panel (AID 1171). Also: test concentration not given here. The conditions noted are these: A549 viability, higher = more signal, called active from +8 up or from −8 down.

SMILES strings stand for the structures. The source made the active and inactive calls.

Sequence of NADPH oxidase 5 (Homo sapiens) (Q96PH1 whole entry, looked up): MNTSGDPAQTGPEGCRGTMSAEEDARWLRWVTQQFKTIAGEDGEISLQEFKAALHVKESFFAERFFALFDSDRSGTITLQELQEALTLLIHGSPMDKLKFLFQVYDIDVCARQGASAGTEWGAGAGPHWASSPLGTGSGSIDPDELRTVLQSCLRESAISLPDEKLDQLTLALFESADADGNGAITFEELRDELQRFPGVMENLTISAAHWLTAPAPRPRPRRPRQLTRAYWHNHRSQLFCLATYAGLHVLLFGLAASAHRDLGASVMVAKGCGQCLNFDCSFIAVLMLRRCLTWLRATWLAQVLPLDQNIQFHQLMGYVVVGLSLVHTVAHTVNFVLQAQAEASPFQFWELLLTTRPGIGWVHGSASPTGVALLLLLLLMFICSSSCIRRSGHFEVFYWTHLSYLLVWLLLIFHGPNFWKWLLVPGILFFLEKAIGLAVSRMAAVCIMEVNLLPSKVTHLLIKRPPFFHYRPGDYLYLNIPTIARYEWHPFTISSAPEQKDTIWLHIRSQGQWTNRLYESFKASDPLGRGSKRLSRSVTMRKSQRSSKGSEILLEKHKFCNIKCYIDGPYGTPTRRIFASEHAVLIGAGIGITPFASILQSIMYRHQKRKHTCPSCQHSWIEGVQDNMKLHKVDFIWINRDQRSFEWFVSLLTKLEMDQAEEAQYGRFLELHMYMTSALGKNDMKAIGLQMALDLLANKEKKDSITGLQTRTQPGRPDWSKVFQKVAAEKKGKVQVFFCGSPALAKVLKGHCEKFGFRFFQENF

Regarding `O=C1[C@@]23C=C(Br)[C@H](C[C@@H]2COC3)[C@@]12CO2`, the z-score is -1.07 (inactive) in [1]; 0.297 (inactive) in [3]; 0.0503 (inactive) in [4]; -0.497 (inactive) in [5]; 0.258 (inactive) in [6]; -0.679 in experiment [7]. Besides, the z-score in experiment [8] was 0.249 (inactive); in experiment [9], 0.218 (inactive); in [10], 0.139; in experiment [11], -0.0321; in experiment [12], -1.05; in experiment [13], -0.493. Besides, the z-score was -2.27 in [14]; -1.1 in experiment [15]; -1.73 in [16]; 0.281 (inactive) in [17]; -0.213 in experiment [18]; -0.809 in experiment [19]. Moreover, in [20], the z-score was -0.252 (inactive). Further, the composite z-score in [2] is -0.217.
For `CCOC(=O)C1=CC[C@@H](c2ccccc2)N(S(=O)(=O)c2ccc(C)cc2)[C@H]1c1cccc(OC)c1`, the z-score in [1] was -0.999 (inactive); in [3] it was 0.792 (inactive); in [4] it was 0.779 (inactive); in [5] it was -0.422 (inactive); in experiment [6] it was 0.385 (inactive); in [7], -0.245. In addition, the z-score in experiment [8] is 0.537 (inactive); in [9], 0.489 (inactive); in [10] it was 0.732; in experiment [11] it was -0.716; in experiment [12], -1.41; in experiment [13], -0.0906. The z-score in experiment [14] is -0.247; in experiment [15], -0.907; in [16] it was 2.94; in [17], -0.293 (inactive); in experiment [18], 0.505; in [19], -1.35. Moreover, the z-score in experiment [20] was 0.776 (inactive). In addition, the composite z-score in [2] is 0.535.
For the compound `COC(=O)C1=CC(CCCO)=CC(c2ccc(CN3CCCC3)cc2)N(Cc2cc3c(cc2Br)OCO3)C=C1C(=O)OC` (stereo not given), the z-score in [1] is 0.235 (inactive); in experiment [3], 0.903 (inactive); in [4], 0.408 (inactive); in experiment [5], 1.23 (inactive); in [6], 0.082 (inactive); in experiment [7] it was 0.158. Besides, the z-score in [8] was 1.64 (inactive); in experiment [9] it was -0.638 (inactive); in experiment [10], 0.399; in experiment [11], -0.392; in experiment [12], 0.151; in experiment [13], 0.0308. Further, the z-score in experiment [14] is 0.0875; in experiment [15], 0.046; in [16], 0.516; in experiment [17] it was -0.251 (inactive); in [18], 0.144; in [19], -0.0408. Also, the z-score in experiment [20] is 0.652 (inactive). The compound further returned a composite z-score in [2] of 0.744.
As to `COCCOC(=O)N1C(=O)[C@@]2(c3cc(C#CCCO)ccc31)[C@H](c1ccccc1OCCO)N1[C@H](c3ccccc3)[C@H](c3ccccc3)OC(=O)[C@H]1[C@@H]2C(=O)N1CCCCCCC1`, the z-score in experiment [1] is 1.59 (inactive); in experiment [3], 2.44 (inactive); in experiment [4] it was 0.0348 (inactive); in experiment [5] it was 0.431 (inactive); in [6] it was 0.951 (inactive); in experiment [7], 0.626. The z-score in experiment [8] was 0.6 (inactive); in [9], 1.29 (inactive); in [10], 1.35; in experiment [11] it was 0.66; in [12], 0.961; in experiment [13], 1.03. Also, the z-score in experiment [14] was 0.115; in experiment [15], -0.004; in experiment [16], 0.454; in [17], 0.339 (inactive); in experiment [18], -0.155; in [19], -1.31. Also, in experiment [20], the z-score is 0.596 (inactive). Moreover, in experiment [2], the composite z-score stood at 2.58.
With `CO[C@H]1O[C@H](CO)[C@@H](OC(=O)Nc2cccc(F)c2)[C@H](OC(=O)Nc2ccccc2-c2ccccc2)[C@H]1OC(=O)Nc1ccccc1-c1ccccc1`, the z-score was -0.732 (inactive) in experiment [1]; 4.41 (inactive) in experiment [3]; 1.22 (inactive) in [4]; -2.85 (inactive) in [5]; 0.937 (inactive) in experiment [6]; -0.309 in experiment [7]. Further, the z-score in experiment [8] was -5.73 (inactive); in [9], -1.02 (inactive); in experiment [10] it was -1.21; in experiment [11], -4.26; in experiment [12] it was 0.737; in experiment [13], -4.76. In addition, the z-score in experiment [14] is -3.44; in experiment [15], -4.3; in [16] it was 0.0525; in [17], 0.461 (inactive); in experiment [18], -0.936; in experiment [19], -1.88. Besides, in experiment [20], the z-score was -6.1 (inactive). The compound also came in with a composite z-score in experiment [2] of 0.302.
As for `Cc1ccccc1C(O)C1C=CC2C(=O)N(c3ccccc3)C(=O)C2N1Nc1ccc([N+](=O)[O-])cc1` (stereo not given), the z-score in experiment [1] is -0.467 (inactive); in [3] it was 26.5 (active); in experiment [4] it was 11.2 (active); in experiment [5], 2.6 (inactive); in experiment [6], 1.52 (inactive); in experiment [7], -0.483. The z-score is -1.29 (inactive) in experiment [8]; -3.58 (inactive) in [9]; -1.83 in [10]; -1.06 in [11]; -0.127 in experiment [12]; -1.2 in [13]. The z-score in experiment [14] is -0.127; in experiment [15] it was -0.566; in experiment [16], -1.04; in experiment [17], -1.1 (inactive); in experiment [18] it was -0.247; in experiment [19] it was 0.585. The z-score in [20] was 0.306 (inactive). Moreover, the composite z-score in [2] worked out at 0.186.
